High-throughput results deposited in PubChem by National Center for Advancing Translational Sciences (NCATS).
FUS yeast rescue – rescues growth of FUS-expressing yeast. AID 1347120. Potency, µM (series often up to 76.6 µM), usual class: activators. S. cerevisiae FUS-expressing, growth rescue, OD600, 24 h. 0.24% of 390,000 active;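 also: potency is read from the fitted curve at half-maximal effect; plate controls were DMSO vehicle for no effect and reference control for full effect; nearly all actives have a fitted effect of over 55% in size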
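S. cerevisiae expressing FUS from galactose induction served as the toxicity model. Growth after 24hr at 30C, read as absorbance at 600 nm, indicates suppression of toxicity; compounds dosed at several concentrations.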
Abeta yeast res – compounds reversing amyloid beta toxicity in yeast; yeast expressing A-beta42, growth rescue, OD600, 48 h; response scale: 0% DMSO, 100% iron-clioquinol control; Potency, µM (highest dose often 46.1 µM), usual class: activators; 0.063% of 410,000 active; AID 1347071; also: potency is read from the fitted curve at half-maximal effect; nearly all actives have a fitted effect of over 55% in size
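Yeast growth medium received pinned compounds, then yeast cells expressing toxic A-beta were added; plates incubated at 30 C for 48 hr. Growth read as absorbance at 600 nm, normalized to DMSO and equimolar FeCl3 plus clioquinol controls.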
aSyn yeast inh – rescues yeast growth from alpha-synuclein toxicity; Yeast expressing alpha-synuclein, growth rescue, BacTiter-Glo, 24 h; Potency, µM (series often up to 46.1 µM), without a hit: at the top dose growth rescue (activation), most hits filed as activators; 0.14% of 370,000 active; also: potency is read from the fitted curve at half-maximal effect; % of control where 0% means no effect; nearly all actives have a fitted effect of over 65% in size
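Galactose-induced alpha-syn yeast (OD600=0.02, raffinose-pregrown) + pinned cpd, 24 hr, 30 deg C; growth by BacTiter-Glo luminescence. Growth restoration scores as activation.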
pAkt inh – Akt phosphorylation inhibition. 0.32% of 360,000 active. Neuro2A IGF-stimulated pAkt S473 HTRF, 20 min; stronger effect = lower value. activity change, % for hits at 50 µM; in the data active = activity change below about -80%; inconclusive = mostly about -51% to -80%; also: % is scaled to controls: 0 for no effect and ±100 for the full control effect
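Neuro2A cells in DMEM with 0.5% FBS, overnight at 37 deg C, given compound at single 50 µM final, then IGF (6 nM final) for 20 min at 37 deg C. Lysed; phospho-Akt Ser473 by HTRF after 24 h, 665/615 ratio.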
TDP-43 yeast inh – rescues yeast growth from TDP-43 toxicity. Potency, µM (highest dose often 46.1 µM), inactives show top-dose growth rescue (activation), usual class: activators. 1.8% of 410,000 active. TDP-43 expressing yeast growth rescue, BacTiter-Glo, 24 h; also: potency is read from the fitted curve at half-maximal effect; % of control where 0% means no effect; nearly all actives have a fitted effect of over 50% in size
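Galactose-induced TDP-43 yeast, OD600=0.02, compound pinned; 24 hr, 30 deg C; BacTiter-Glo luminescence for growth. Inhibitors of TDP-43 toxicity read as activators.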
* = called active by the depositor; i = inactive; ? = inconclusive; · = no result given; ! = not confirmed by another sample; [ ] = another dose, or the depositor's remark. Rows were chosen to be rich in hits. Some 2.3% of all compounds tested hit in one or more screens of this group. Unless noted, calls follow the shape of the dose curve; as a rule, active = well fitted curve in the direction sought with a large enough effect; inconclusive = small, poorly fitted or top-dose-only effect, or another doubt; inactive = no such curve, though single readings can be large; an effect the other way counts as inactive or inconclusive.

SMILES | FUS yeast rescue | Abeta yeast res | aSyn yeast inh | pAkt inh | TDP-43 yeast inh
COC(=O)c1ccc2nc(-c3ccc(Cl)cc3)c(Cc3ccccc3OC)n2c1 | i | i | 1% | i | 17%
N#CCC(=O)N/N=C/c1ccc(Sc2nc3ccccc3s2)o1 | 3.5µM* | i | 0% | i | ?
CCCCSc1nnc(-c2ccc(C)cc2)n1C | i | i | 10% | -113%* | 10%
COc1ccc2c(c1)C(c1cccs1)=NNC(c1ccncc1)=N2 | ? | i | -1% | i | 11%
O=C(Cc1ccc(NC(=O)N2CCCCc3ccccc32)cc1)NCc1ccccc1Br | ? | i | · | · | 20%
COc1ccc2c(c1)c1c(c(=O)n(-c3ccc(C)cc3)c(=O)n1CC(=O)N1CCCC1)n2C | i | i | · | · | 5%
Cc1ccc(C)n1-c1ccc(C(=O)N2CCOCC2)cc1 | 35µM* | i | -1% | -106%* | -20%
COc1ccc(-c2nnc3sc(COc4ccccc4)nn23)cc1 | i | i | 7% | i | 2.8µM*
O=C(NCc1ccccc1)C1CCN(S(=O)(=O)c2ccc3c(c2)CCCN3C(=O)C2CCC2)CC1 | i | i | · | · | 21%
CC1=Nc2cc(C(=O)NCCc3ccc(Cl)cc3)ccc2Sc2c(C)ccc(C)c21 | i | i | ? | · | 7%
O=C1CC(c2ccc3c(c2)OCO3)c2cc3c(cc2N1)OCO3 (centres undefined) | i | i | 1% | i | 18%
Cc1cc(C(=O)OCn2nnc3ccccc3c2=O)c(C)o1 | i | ? | 21% | i | 14µM*
O=C(c1ccco1)N1CCN(c2ncnc3scc(-c4ccc(Cl)cc4)c23)CC1 | i | i | 4% | i | 25µM*
CCOc1ccccc1N(CC)C(=O)c1cc2c(=O)[nH]c3ccc(C)cc3c2s1 | i | i | · | · | 7%
Clc1nc2c(-c3ccccc3)nnn2c2ccccc12 | i | i | -16% | i | 6.3µM*
COc1cc(OC)cc(C(=O)/C=C2\Sc3ccccc3N2C)c1 | i | i | -2% | i | -16%
CCC(=O)N(CC)c1nc(-c2ccc(OC)cc2)cs1 | i | i | -23% | i | 5µM*
O=C(CSc1nc2ccc(Nc3nc(N4CCCC4)nc(N4CCCC4)n3)cc2s1)NCc1ccco1 | i | i | -1% | i | 20µM*
Cc1ccc(SCc2nc(-c3ccncc3)no2)cc1 | i | i | 6% | i | 16µM*
CCCOc1ccc(C2=NNC(c3cccs3)=Nc3ccc(OC)cc32)cc1 | i | i | 1% | -125%* | -9%
COc1ccc2sc(-c3ccccc3OC)c(C#CCCO)c2c1 | i | i | -12% | i | 20µM*
Cc1ccc(Cl)cc1N1CCN(C(=O)c2ccc(CS(=O)Cc3ccc(Cl)cc3)o2)CC1 (centres undefined) | ? | i | ? | i | 20µM*
O=C(Nc1cccs1)Nc1ccc(F)cc1F | i | i | -15% | i | 14µM*!
CCCCC(c1nnnn1CC1CCCO1)N1CCN(c2cc(Cl)ccc2C)CC1 (centres undefined) | · | i | -14% | i | 18µM*
Cn1c2ccccc2c(=O)c2cc(C#CC3(O)CCCCC3)ccc21 | i | i | -5% | i | 0%
SMILES | FUS yeast rescue | Abeta yeast res | aSyn yeast inh | pAkt inh | TDP-43 yeast inh
CC(=O)c1cccc(Nc2ccc(Br)cc2)c1 | i | i | -13% | i | 14µM*
COc1ccc(/C=C2\C(=O)ON=C2c2ccccc2)cc1OC | i | i | ? | i | ?
CSc1ccc(CC2C(=O)Nc3ccccc32)cc1 (centres undefined) | i | i | · | · | 13µM*
O=c1c2ccccc2nc(/C=C/c2ccc(Cl)cc2)n1CCO | i | i | 5% | i | 11µM*
OCCNc1ncnc2c1c(-c1ccccc1)c(-c1ccccc1)n2Cc1ccco1 | i | i | 13µM* | i | -14%
Cc1cccc(Sc2ccc([N+](=O)[O-])cn2)c1 | i | i | 1% | i | 11µM*
Cc1ccc(Cn2c(C(=O)O)c(CNC3CCCC3)c3ccc(C)cc32)cc1 | i | i | · | · | 17%
Cc1ccc(NC(=O)c2cnn3c(C(F)F)cc(-c4ccccc4)nc23)cc1F | i | i | · | · | 22%
CCOC(=O)c1ccc2c(c1)sc1nc(-c3ccc(OCC)cc3)cn12 | i | i | · | · | 23%
O=C(Cn1ccc2cc(S(=O)(=O)N3CCCC3)ccc21)NCc1ccc(Cl)cc1 | i | i | · | · | 17%
CN(C)c1ccc(/C=C/c2cc[n+](C)c3ccc4ccccc4c23)cc1 | · | · | -71% | · | ·
COC(=O)c1ccccc1NC(=O)CN1C(=O)COc2ccccc21 | i | i | 2% | · | 20%
CCN(CC)C(=O)CSc1nc(-c2ccccc2F)nc2c1Cc1c(CO)cnc(C)c1O2 | i | i | · | · | -17%
CCc1ccc(S(=O)(=O)c2cnc3ccc(OC)cc3c2N2CCCC(C)C2)cc1 (centres undefined) | ? | i | · | · | -9%
O=C(C1COc2ccccc2O1)N1CCN(S(=O)(=O)c2cc(F)ccc2F)CC1 (centres undefined) | i | i | -2%[1.84 µM] | i | 28µM*
COc1ccc(-c2nc3scc(CCNS(=O)(=O)c4ccccc4F)n3n2)cc1 | i | i | · | · | 22µM*
CCOC(=O)c1cc(-c2ccccc2)n(CC(=O)NCc2ccccc2OC)c1C | i | i | · | · | 20%
COc1ccc(-c2nc3ccccc3n2Cc2ccc(Cl)cc2)cc1 | i | i | · | · | 22µM*
O=C(CCn1c(=O)c2cccn2c2cccnc21)NCc1ccc(F)cc1 | i | i | · | · | 21%
CC12CCC(=O)C=C1CCC1C2C(O)CC2(C)C(c3csc(N)n3)CCC12 (centres undefined) | ? | i | 2% | i | -13%
C=CCn1cccc(C(=O)Nc2ccc(Cl)cc2)c1=O | i | i | 2% | i | 10µM*
CSc1nc(N)nc(-c2cccs2)c1C#N | i | i | 8% | i | 20µM*
Cc1ccc(S(=O)(=O)c2cn(C)c3cc(N4CCCC(C)C4)c(F)cc3c2=O)c(C)c1 (centres undefined) | i | i | · | · | 20%
O=C(O)c1cc2[nH]c3c(c2cc1Cl)CCCC3 | i | i | 20µM* | i | ·
N#Cc1ccc(C(=O)Nc2nnc(-c3cccs3)o2)cc1 | i | i | 18% | i | 14%
CSc1nc(SCC(=O)O)c2c3c(sc2n1)COC(C)(C)C3 | i | i | -1% | i | 3%
